The list is not random: actives were taken first. Their share in the collection is about 4.2%.
TRPV1 potentiator = enhances activation of the human vanilloid receptor TRPV1. Q8NER1. TRPV1-expressing cells, Fluo-8 calcium influx, capsaicin EC20 potentiation. potentiation, % at 8.33 µM. 320,000 tested, 0.02% active; in the data active = potentiation above about 80%; inconclusive = between about 30% and that limit
Target sequence (Q8NER1 whole entry, looked up): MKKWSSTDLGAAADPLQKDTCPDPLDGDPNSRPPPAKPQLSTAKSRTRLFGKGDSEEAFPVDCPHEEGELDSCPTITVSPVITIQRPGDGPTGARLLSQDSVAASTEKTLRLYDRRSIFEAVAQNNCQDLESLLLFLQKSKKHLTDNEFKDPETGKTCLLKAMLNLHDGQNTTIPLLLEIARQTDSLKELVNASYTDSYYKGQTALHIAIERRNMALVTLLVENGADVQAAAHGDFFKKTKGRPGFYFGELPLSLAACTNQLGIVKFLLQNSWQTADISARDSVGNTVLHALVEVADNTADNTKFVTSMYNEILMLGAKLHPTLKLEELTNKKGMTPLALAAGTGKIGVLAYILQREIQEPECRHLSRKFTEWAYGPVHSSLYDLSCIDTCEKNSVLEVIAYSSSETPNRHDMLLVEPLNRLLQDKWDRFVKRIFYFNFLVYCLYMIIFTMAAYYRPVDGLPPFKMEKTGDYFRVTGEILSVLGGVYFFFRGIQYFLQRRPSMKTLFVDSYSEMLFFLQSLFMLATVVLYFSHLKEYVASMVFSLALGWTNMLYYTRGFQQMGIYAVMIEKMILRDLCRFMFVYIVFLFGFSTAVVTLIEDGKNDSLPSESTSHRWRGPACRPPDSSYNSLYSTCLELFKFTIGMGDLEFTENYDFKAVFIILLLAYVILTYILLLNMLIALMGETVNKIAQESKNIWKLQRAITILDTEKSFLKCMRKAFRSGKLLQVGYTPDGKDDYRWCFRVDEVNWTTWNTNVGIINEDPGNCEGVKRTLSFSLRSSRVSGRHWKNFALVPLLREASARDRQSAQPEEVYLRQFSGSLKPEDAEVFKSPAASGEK
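Cells expressing TRPV1 were dye-loaded with Fluo-8 and read kinetically: 10 s baseline, 3 min after compound (agonist portion), then 2 min after EC20 capsaicin (allosteric enhancer portion). Calcium-bound dye fluorescence at 480/520 nm.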
D1 ag = human D1 receptor agonism. HEK293 T-REx D1 cells, calcium flux, agonist mode. activation, % at 2 µM. 360,000 tested, 1% active; in the data active = activation above about 30%
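Agonism was scored from calcium flux recorded over 180 s (1 read/s) after pintool compound addition, following a 10-cycle baseline. Cells were inducible force-coupled HEK293 TREx D1, plated overnight at 30 C and loaded with no-wash calcium dye.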
D1 PAM = human D1 dopamine receptor positive modulation | 360,000 tested, 0.036% active | P21728 | potentiation, % at 10 µM | HEK293 TREx D1 cells, calcium flux, dopamine EC20 potentiation | AID 504651; in the data active = potentiation above about 30%
TRPV1 ag = agonists of human vanilloid receptor 1 (TRPV1). Q8NER1. TRPV1-expressing cells, Fluo-8 calcium influx, agonist mode. activation, % at 8.33 µM. 320,000 tested, 0.19% active; in the data active = activation above about 80%; inconclusive = between about 30% and that limit
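Cells expressing TRPV1 were dye-loaded with Fluo-8 and read kinetically: 10 s baseline, 3 min after compound (agonist portion), then 2 min after EC20 capsaicin (allosteric enhancer portion). Calcium-bound dye fluorescence at 480/520 nm.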
D1 antag = blocks dopamine activation of the human D1 receptor; 360,000 tested, 3.2% active; AID 504652; activity change, negative = inhibition, % at 10 µM; HEK293 TREx D1 cells, calcium flux, dopamine EC80; hits give low values; P21728; in the data active = activity change below about -30%
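After overnight tetracycline induction at 30 C, force-coupled D1 HEK293 cells took up a no-wash calcium dye at room temperature. Compounds were added and monitored 180 s, and the response to EC80 dopamine was then recorded.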
Each line names hits and unclear results; the compound was inactive in the other large screens.

CC1CCCCN1CCCNC(=O)c1cc(Sc2cccc(Cl)c2)nc2ccccc12 (stereo not given)	D1 antag -42 (no result: TRPV1 potentiator, TRPV1 ag)
CC1(C)CC(=O)C2=C(C1)Nc1ccccc1N=C2	D1 ag 39
CC(CCN1CCN(c2ccc(F)cc2)CC1)c1ccccc1 (stereo not given)	D1 antag -62
O=C(CCc1ccccc1)c1ccc2c(c1)OCCCO2	TRPV1 ag inconclusive
CC(=O)c1cccc(NC(=O)/C(=C/c2ccco2)NC(=O)c2ccco2)c1	D1 PAM 38
COc1ccccc1C(=O)OCc1cc(=O)n2nc(C3CCCCC3)sc2n1	none (no result: TRPV1 potentiator, TRPV1 ag)
O=C(NC1CCCC1)c1cc2cc(Br)ccc2o1	TRPV1 ag inconclusive, D1 antag -78
O=S(=O)(NCCC1=CCCCC1)c1ccccc1Br	none
N#Cc1ccc(Cl)cc1NC(=O)COC(=O)[C@H](CCC(N)=O)NC(=O)c1ccc(F)cc1	D1 antag -32
CCn1c(=O)c(C(=O)NNC(=O)c2ccccc2Cl)c(O)c2ccccc21	D1 ag 66
Cc1cc(C)c(OCC(=O)N(Cc2ccc(N(C)C)cc2)Cc2ccco2)c(C)c1	none (no result: TRPV1 potentiator, TRPV1 ag)
CCN(CC)c1nn2c(=O)c(C(=O)NCc3ccc(N(C)C)cc3)cnc2s1	none (no result: TRPV1 potentiator, TRPV1 ag)
Cc1ccc(-c2nnn(CC(=O)N(c3cccc(F)c3)C(C(=O)NC(C)(C)C)c3ccco3)n2)o1 (stereo not given)	D1 antag -38.8
CN1CCN(c2ncc3c(n2)CCN(Cc2ccc(Br)s2)C3)CC1	D1 antag -40.5 (no result: TRPV1 potentiator, TRPV1 ag)
Cc1ccc(CCNC(=O)c2c3c(nc4ccccc24)C(=O)N(C2CCCCC2)C3)cc1	none (no result: TRPV1 potentiator, TRPV1 ag)
CC(=O)Nc1ccc(NC(=S)Nc2ccc(Br)cc2)cc1	none (no result: TRPV1 potentiator, TRPV1 ag)
CCn1c(-c2ccccc2)c[nH]c1=S	none
CC/C(=N\Nc1ccc([N+](=O)[O-])cc1[N+](=O)[O-])c1ccc(O)cc1	D1 antag -34
N#Cc1c(Cl)nsc1NC(=O)c1ccccc1	D1 ag 34, D1 antag -37
O=C(CSc1nnc(-c2ccccn2)n1Cc1ccco1)c1ccc(-c2ccccc2)cc1	D1 antag -90
CCN1CCN(c2ncc3c(n2)CCN(Cc2ccc(Br)s2)C3)CC1	none (no result: TRPV1 potentiator, TRPV1 ag)
CN(C)CCCNC(=S)Nc1ccc(-c2ccccc2)cc1	D1 ag 33.7
COc1ccc(N2CCN(C(=O)c3ccc4c(c3)[nH]c(=S)n3c5ccccc5nc43)CC2)cc1	D1 antag -32
COc1cc(OC)cc(C(=O)NC(C(=O)NNC(=O)c2ccc(C)cc2)C(C)C)c1 (stereo not given)	none
COc1ccc(Cl)cc1NC(=O)CSc1nnc(C)n2c1cc1sccc12	none (no result: TRPV1 potentiator, TRPV1 ag)
Cc1oc(-c2ccccc2Cl)nc1CSc1nc2ncccc2[nH]1	none (no result: TRPV1 potentiator, TRPV1 ag)
CCOc1ccccc1NC(=O)CC(c1ccc(F)cc1)N1Cc2ccccc2C1=O (stereo not given)	none (no result: TRPV1 potentiator, TRPV1 ag)
COc1ccc(C2C=C(c3ccccc3)Nc3nc(NC(=O)/C=C/c4ccc(Cl)cc4)nn32)cc1 (stereo not given)	D1 antag -77 (no result: TRPV1 potentiator, TRPV1 ag)
C=CCOC(=O)C1=C[C@H](c2coc3ccccc3c2=O)C[C@H](OCc2ccc(CO)cc2)O1	TRPV1 potentiator inconclusive
CC(=O)c1ccc(N(CC(=O)NC2CCCC2)C(=O)CCC(=O)Nc2cc(C)on2)cc1	D1 antag -36.4
O=C(COCc1cc(-c2cccs2)on1)Nc1ccc(OC(F)(F)F)cc1	none (no result: TRPV1 potentiator, TRPV1 ag)
CC1CCN(C(=O)Cn2cc(SCC(=O)Nc3ccccc3C(F)(F)F)c3ccccc32)CC1	none (no result: TRPV1 potentiator, TRPV1 ag)
Cc1ccc2nc(-c3ccc(NC(=O)COC(=O)c4ccc(Br)o4)cc3)sc2c1	D1 PAM 46
CC(=O)NC(c1ccco1)c1cc(Cl)c2ccc(N(C)C)nc2c1O (stereo not given)	none (no result: TRPV1 potentiator, TRPV1 ag)
CN(c1ccc(C(=O)Nc2ccccc2C(=O)N2CCCC2)cc1)S(C)(=O)=O	D1 antag -31
COCc1nc2cccnc2n1C1CCN(S(=O)(=O)N(C)C)CC1	none (no result: TRPV1 potentiator, TRPV1 ag)
COCCNC(=O)CN1C(=O)c2cccnc2Oc2ccc(Cl)cc21	none (no result: TRPV1 potentiator, TRPV1 ag)
CC(=O)c1cccc(NC(=O)Nc2csc3c2CCCC3)c1	TRPV1 ag inconclusive
Cc1cccc(N2C(=O)N3[C@H](c4ccc(F)cc4)[C@@H]4C(=O)N(C5CCCCC5)C(=O)[C@@H]4[C@]3(Cc3ccc(Cl)cc3)C2=O)c1	none
C/C(=C\c1ccccc1)CN1CCN(c2ccccc2)CC1	D1 antag -38
CC(=O)N1CCCc2cc(S(=O)(=O)NCc3ccc(C)cc3)ccc21	D1 antag -37
Cc1ccccc1OCCCCn1c(C2CC(=O)N(c3ccccc3Cl)C2)nc2ccccc21 (stereo not given)	D1 ag 32 (no result: TRPV1 potentiator, TRPV1 ag)
COc1ccc(C(=O)c2sc3nc(-c4ccccc4)ccc3c2N)cc1	D1 ag 157.9
O/N=C(/CCc1ccccc1)c1ccc2c(c1)OCCO2	D1 antag -41
Cc1nc2c(-c3ccccc3)c(C)[nH]n2c(=O)c1Cc1ccc(Br)cc1	none (no result: TRPV1 potentiator, TRPV1 ag)
CCOC(=O)C1=C(C)NC2=C(C(=O)CC(C)(C)C2)C1c1cccc(C)n1 (stereo not given)	none
COc1cc(-c2cc(-c3nnco3)c3ccccc3n2)cc(OC)c1OC	D1 antag -96
COc1cccc(NS(=O)(=O)c2c(C)n(C)c(=O)n(C)c2=O)c1	none
O=C(NCC(c1ccc2c(c1)OCO2)N1CCN(c2ccccc2)CC1)c1ccccc1 (stereo not given)	none (no result: TRPV1 potentiator, TRPV1 ag)
Cc1ccc(NC(=O)C2CCN(c3cc(C)nc4c(-c5ccc(Cl)cc5)c(C)nn34)CC2)c(C)c1	none (no result: TRPV1 potentiator, TRPV1 ag)
CC(=O)Cc1nsc(NC(=O)c2ccc(F)cc2)n1	D1 antag -80
COc1ccccc1CNC(=O)c1cc(C)nc2ccccc12	D1 antag -31
CCCn1c(CCCNC(=O)c2ccccc2OC)nc2ccccc21	none (no result: TRPV1 potentiator, TRPV1 ag)
Cc1ccc(S(=O)(=O)NCCNC(=O)C2CCCNC2=O)cc1 (stereo not given)	D1 antag -46
N#Cc1ccc(NC(=O)C2Cc3ccccc3CN2S(=O)(=O)c2ccc(F)cc2)cc1 (stereo not given)	none (no result: TRPV1 potentiator, TRPV1 ag)
Cc1cccc(C(=O)NCCc2csc(C)n2)c1	D1 antag -85
CCN(C(=O)Cn1c(=O)n(Cc2ccc3c(c2)OCO3)c(=O)c2ccc(C(=O)NC3CCCCC3)cc21)c1cccc(C)c1	D1 antag -54 (no result: TRPV1 potentiator, TRPV1 ag)
CS(=O)(=O)Nc1ccccc1C(=O)NCCSc1ccc(Cl)cc1	D1 antag -32
COc1ccc(OC)c(-c2noc(CSc3nnc(Cc4ccccc4)n3-c3cccc(C)c3)n2)c1	none (no result: TRPV1 potentiator, TRPV1 ag)
CN(C)c1ccc(-c2cc[nH]c(=O)c2N)cc1	none (no result: TRPV1 potentiator, TRPV1 ag)
OC(CNCCNc1ncccc1C(F)(F)F)Cn1ccc2ccccc21 (stereo not given)	D1 antag -36
COc1ccccc1N1CCN(C(=O)CCc2c[nH]c3ccccc23)CC1	D1 antag -38
CCOc1ccccc1NC(=O)C1CCN(S(=O)(=O)Cc2ccccc2)CC1	none (no result: TRPV1 potentiator, TRPV1 ag)

Screens: PubChem BioAssay, National Center for Advancing Translational Sciences (NCATS)
